Compound activity deposited in PubChem by National Center for Advancing Translational Sciences (NCATS).
A selection: hits, their analogues and other compounds. The true share with any hit is near 9.2%.
HPGD block = inhibitors of human 15-hydroxyprostaglandin dehydrogenase (HPGD); Potency, µM, inactives show at the top dose activity change, negative = inhibition, usual class: inhibitors; P15428; purified HPGD, NADH fluorescence kinetic, PGE2 substrate; 4.3% of 150,000 active; further: on the % scale 0 is the no-effect control and ±100 the full control effect
Target sequence (P15428 whole entry, looked up): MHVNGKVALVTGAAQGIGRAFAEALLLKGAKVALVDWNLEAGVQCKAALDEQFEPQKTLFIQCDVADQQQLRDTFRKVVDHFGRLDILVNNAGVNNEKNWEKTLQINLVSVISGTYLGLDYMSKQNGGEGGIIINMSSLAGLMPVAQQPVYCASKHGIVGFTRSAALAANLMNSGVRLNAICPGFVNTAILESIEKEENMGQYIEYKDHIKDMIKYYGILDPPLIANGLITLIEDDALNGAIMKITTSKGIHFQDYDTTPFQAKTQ
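20 nM HPGD preincubated 15 min at room temperature with compound in 50 mM Tris-HCl pH 8, 0.01% Tween 20. Started with 1 mM NAD+ and 30 uM prostaglandin E2; NADH fluorescence (360/450 nm) read 5 times over 30-s intervals, last minus first.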
KDM4E inh = JMJD2E (human) inhibition; B2RXH2; JMJD2E catalytic domain, FDH-coupled NADH fluorescence (FDH is formaldehyde dehydrogenase); Potency, µM (doses to about 57.1 µM), for inactives: top-dose activity change, negative = inhibition, most hits filed as inhibitors; 1.6% of 230,000 active; AID 2147;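 further: 0% = wells with enzyme and -100% = buffer wells without enzyme; nearly all actives have a fitted effect of over 50% in size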
ALDH1A1 inh = inhibitors of human aldehyde dehydrogenase 1A1; Potency, µM (highest dose often 75.3 µM), for inactives: top-dose activity, negative = inhibition, hits mostly inhibitors; 7.3% of 220,000 active; P00352; Purified ALDH1A1, NADH fluorescence, propionaldehyde substrate;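 further: plate controls were no enzyme wells and a reference inhibitor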
Target sequence (P00352 whole entry, looked up): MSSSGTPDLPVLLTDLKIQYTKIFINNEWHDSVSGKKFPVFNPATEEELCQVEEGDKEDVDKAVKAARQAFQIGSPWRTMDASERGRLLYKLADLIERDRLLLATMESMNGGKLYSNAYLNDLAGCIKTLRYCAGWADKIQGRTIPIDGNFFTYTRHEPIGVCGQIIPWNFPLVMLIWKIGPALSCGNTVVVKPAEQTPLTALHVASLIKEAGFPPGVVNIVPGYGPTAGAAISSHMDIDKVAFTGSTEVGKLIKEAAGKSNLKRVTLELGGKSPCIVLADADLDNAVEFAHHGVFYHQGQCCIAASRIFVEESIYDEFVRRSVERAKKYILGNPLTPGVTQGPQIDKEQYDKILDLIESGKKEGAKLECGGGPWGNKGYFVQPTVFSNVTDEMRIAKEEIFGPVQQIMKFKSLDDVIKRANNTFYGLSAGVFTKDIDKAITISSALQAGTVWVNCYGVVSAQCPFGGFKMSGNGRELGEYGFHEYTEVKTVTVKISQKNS
HTT ATP protect = Huntington cell model cytoprotection by ATP luminescence; PC12 HTT-Q103 induced, cytoprotection, ATP luminescence, 40 h; Potency, µM (titrated, usually from 56.4 µM), for inactives: cytoprotection (ATP increase), most hits filed as activators; 0.14% of 230,000 active; active means well fitted curve in the direction sought with a large enough effect; inconclusive means small, poorly fitted or top-dose-only effect, or another doubt; inactive means no such curve, though single readings can be large; an effect the other way counts as inactive or inconclusive; further: % of control where 0% means no effect; nearly all actives have a fitted effect of over 45% in size
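Compounds added alongside 100 nM tebufenozide, which induces toxic Q103 huntingtin exon 1-GFP in stable PC12 cells; surviving cells quantified by luminescent ATP measurement. Medium: phenol red-free DMEM, 5% equine and 5% calf serum.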
Lamin A splicing = modulators of lamin A splicing; 0.01% of 200,000 active; AID 1487; Potency, µM (titrated, usually from 46.1 µM), for the others: at the top dose ratio change, negative = inhibition, usual class: inhibitors; HeLa LMNA splicing GFP/RFP minigene ratio, 48 h; active means well fitted inhibition curve with a large enough effect in the signal ratio, with a control signal flat, not every such curve was filed as active; inconclusive means small, poorly fitted or top-dose-only effect, or effect the other way, or a change in a side signal; the % refers to the signal ratio; further: on the % scale 0 is the no-effect control and ±100 the full control effect
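S3 HeLa cells stably expressing lamin A-EGFP splicing minigene plus DsRed2, 600 cells/well, 48 h compound exposure at 37C. Laser-scanning cytometry; analysed as GFP (500-530 nm)/RFP (575-640 nm) total intensity ratio; 0.5% DMSO vehicle.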
HttQ103 aggreg = mutant huntingtin aggregation inhibition; PC12 HttQ103-GFP aggregates, Acumen cytometry, 40 h; Potency, µM (series often up to 46.1 µM), inactives show at the top dose activity change, negative = inhibition, most hits filed as inhibitors; 1.1% of 220,000 active; active means well fitted curve in the direction sought with a large enough effect; inconclusive means small, poorly fitted or top-dose-only effect, or another doubt; inactive means no such curve, though single readings can be large; an effect the other way counts as inactive or inconclusive; further: on the % scale 0 is the no-effect control and ±100 the full control effect; nearly all actives have a fitted effect of over 60% in size
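Multiplexed with ATP-based cell death, this channel scores GFP aggregates in PC12 cells expressing inducible HTTex1-Q103-GFP. Induction used 100 nM tebufenozide; compounds were tested in concentration series.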
Starred values were filed as active, the others as inactive; ? = inconclusive; . = not tested or not shown; [ ] = another dose, or the depositor's remark. Unless noted, the call rests on the fitted dose curve; in most records, active means well fitted inhibition curve with a large enough effect (not every such curve was filed as active); inconclusive means small, poorly fitted or top-dose-only effect, or another doubt; inactive means no such curve, though single readings can be large or run the other way. Potency means the concentration at half of the fitted maximal effect.

SMILES | HPGD block | KDM4E inh | ALDH1A1 inh | HTT ATP protect | Lamin A splicing | HttQ103 aggreg
CN(C)c1ccc(/C=C/c2cc[n+](C)cc2)cc1 | -6% | 0% | 14µM* | -70% | ? | 2.5µM*
CSCCC1NC2(C(=O)Nc3c2ccc(Cl)c3C)[C@@H]2C(=O)N(C3CCCC3)C(=O)[C@H]12 (some centres undefined) | -13% | -1% | ? | -14%[0.074 µM] | -2% | 2%
O=C(c1cccc(Oc2ccc([N+](=O)[O-])cc2Cl)c1)N1CCCCC1 | . | -9% | ? | . | . | -11%
CN(C)c1ccc(CNC(=O)C2CCC(CNc3c(N4CCCCC4)c(=O)c3=O)CC2)cc1 (centres undefined) | . | -1% | . | 1%[10 µM] | . | 21%[9.22 µM]
CCOc1cc(/C=C2/NC(=O)NC2=O)cc(Br)c1OCc1ccc(C(=O)O)cc1 | . | ? | -15% | 3% | . | 24%
Cc1cccc(N2CCN(C(c3cccs3)c3nnnn3C(C)(C)C)CC2)c1C (centres undefined) | -16% | 2% | -3% | 11%[10 µM] | 5% | 11µM*
CC(=O)c1c(C)[nH]c(C2=NNC(=NCc3ccccc3)SC2)c1C | . | ? | 28µM* | -18% | 12%[46 µM] | -2%
c1ccc(C(c2ccccc2)N2CCN(c3nc4ccccc4n4cnnc34)CC2)cc1 | . | -4% | 14µM* | -27% | ? | -14%
Cc1cc(C(=O)COC(=O)c2n[nH]c3ccccc23)c(C)n1CC1CCCO1 (centres undefined) | 28µM* | 1% | -1% | -14% | ? | 9%
C/C(CCN1CCCCc2nc(C)c(C)cc21)=N\OC[C@@H](O)COCc1ccco1 | . | . | -3%[13.5 µM] | ? | . | .
C=CCN=C1NN=C(c2ccc3c(c2)OCCO3)CS1 | . | ? | 20µM* | -61%[10 µM] | -3%[46 µM] | 4%
O=S(=O)(NCC1CCN(S(=O)(=O)c2ccccc2)CC1)c1ccccc1 | -2% | -1% | 1.6µM* | 10% | -6% | -10%
O/N=C/c1ccc2ccccc2n1 | . | -5% | . | 13%[10 µM] | . | -14%[9.22 µM]
Cc1nnc(SCC(=O)c2cc(C)n(-c3ccc4c(c3)OCO4)c2C)s1 | . | -3% | ? | 8%[10 µM] | ? | ?
COC(=O)c1c(-c2ccc3ccccc3c2)csc1NC(=O)Cc1ccc(OC)c(OC)c1 | -11% | ? | -1% | -70% | ? | ?
COc1ccc2c(=O)c(-c3ccccc3)c(C)oc2c1 | -9% | -5% | ? | -25% | 7% | -14%
CCCOc1cccc(C(=O)NC(=S)Nc2cccc(NC(=O)c3ccccc3Cl)c2)c1 | -12% | 12% | 13µM* | -18%[10 µM] | -6% | 22%
Cc1nc(SC2CC(=O)N(c3ccccc3)C2=O)n[nH]1 (centres undefined) | . | -15% | 0.35µM* | 3%[10 µM] | . | 0%[9.22 µM]
COc1ccc2[nH]cc(CCNc3ncnc4ccc(-c5c(C)noc5C)cc34)c2c1 | . | . | ? | -59% | ? | .
CCN(CC)C(=O)c1sc2c(c1C)c(=O)n(-c1ccc(Cl)c(Cl)c1)c(=O)n2Cc1cc(=O)n2c(C)cccc2n1 | . | . | . | . | 13%[46 µM] | .
CCCCn1c(=O)n(CC(O)c2ccccc2)c(=O)c2c1ncn2C1CCCC1 (centres undefined) | 0% | -1% | 10µM* | -15%[10 µM] | 0% | -12%
Cc1ccc(S(=O)(=O)Nc2cc(-c3nn(C)c(=O)c4ccccc34)ccc2N2CCOCC2)cc1 | ? | 1% | 22µM* | -74% | ? | ?
O=C(CSc1nnc(COc2ccccc2F)n1-c1ccccc1)NCc1ccco1 | 20µM* | -5% | -9% | 5% | 0% | 19%
COc1ccc(NC(=O)Nc2cccc([N+](=O)[O-])c2)cc1Cl | -15% | 7% | ? | -3%[10 µM] | ? | ?
COc1ccc(-n2sc3c(c2=S)-c2cc(OC)ccc2NC3(C)C)cc1 | -29% | -9% | 32µM* | 3%[10 µM] | ? | ?
SMILES | HPGD block | KDM4E inh | ALDH1A1 inh | HTT ATP protect | Lamin A splicing | HttQ103 aggreg
FC(F)Oc1ccc(NC(=S)NCc2cccnc2)cc1 | . | -2% | 0% | -20% | ? | -4%
O=C(c1ccc(S(=O)(=O)N2CCOCC2)cc1)N1CCN(c2ccccn2)CC1 | . | -2% | ? | -22% | . | -6%
C/C(=C\CNc1ncnc2c1ncn2[C@@H]1O[C@@H](CO)[C@@H](O)[C@H]1O)CO | . | . | . | -31% | . | .
O=C(/C=C\c1ccc(O)c(O)c1)O[C@H]1C[C@@](O)(C(=O)O)C[C@H](O)[C@@H]1O | . | . | . | -12% | . | .
COc1cc2c(=O)n(CCC(=O)NCC3CCCO3)c(=O)n(CC(=O)c3ccc(Cl)cc3)c2cc1OC (centres undefined) | . | 1% | -12% | -20% | 7%[46 µM] | -31%
COc1ccc(O)c(-c2[nH]ncc2C(=O)c2ccccc2)c1 | -21% | -4% | 7.9µM* | 13%[0.074 µM] | 8% | ?
Cc1cc(C)nc(NN2C(=O)/C(=C/c3ccccc3)SC2=S)n1 | 35µM* | ? | ? | 8% | 1% | -15%
CC1=CC(=O)[C@@H]2C[C@H]1C2(C)C | 3% | 5% | -1% | 1%[1.9 µM] | . | .
Cc1ccc(C)c(N2CCN(CCCNC(=O)Cn3cccc3C(=O)c3ccccc3C)CC2)c1 | . | -14% | 8% | -52% | . | 16µM*
COC(=O)C1=C(C(=O)OC)[C@@H]2Nc3ccccc3[C@@]23C[C@@H](C(=O)OC)N(C(C)=O)C3=N1 | 1% | 4%[11.4 µM] | 8%[13.5 µM] | 15%[10 µM] | ? | 4%[9.22 µM]
Cc1cccc(NC(=O)CSc2nc(NS(=O)(=O)c3ccccc3)cc(=O)[nH]2)c1 | . | ? | 28µM* | 12%[10 µM] | . | -6%[9.22 µM]
O=C(/C=C/c1cccc([N+](=O)[O-])c1)NCCSCc1ccccc1Cl | -22% | 7% | 13µM* | -17%[10 µM] | ? | 28%
COc1ccc2[nH]c(=O)c(CN(CC3CCCO3)C(=O)Nc3ccc(F)cc3)cc2c1 (centres undefined) | ? | ? | ? | 5%[10 µM] | 3% | 11µM*
CCCOc1ccc(Cn2cnc3ccccc32)cc1 | -8% | 5% | -1% | -9% | ? | 25µM*
C=CCn1c(-c2csc3ccccc23)n[nH]c1=S | -17% | -14% | -13% | -6% | -6% | -8%
CC(C)=CCC/C(C)=C/CO/N=C1/C[C@@H](O)[C@@H](O)[C@@H]2[C@@H]3C(=O)N(C(C)(C)C)C(=O)[C@H]3CC[C@@H]12 | . | . | 0%[13.5 µM] | -35%[10 µM] | . | .
CC(C)COc1ccc(C(=O)NC(CC(C)C)C(=O)O)cc1 (centres undefined) | . | -3% | 2% | 0% | -4% | 8%
O=C(CCc1nnc(-c2ccc3c(c2)OCO3)o1)N1CCC(c2ccc(F)cc2)C1 (centres undefined) | . | ? | -3% | 22%[10 µM] | ? | 15%[9.22 µM]
CN1C(=O)/C(=C2\SC(=S)N(C(CCC(=O)O)C(=O)O)C2=O)c2ccccc21 (centres undefined) | 28µM* | 13µM* | 1.1µM* | 19%[10 µM] | 0% | -17%
CCC(C)NC(=S)N1CCN(C(c2ccccc2)c2ccccc2)CC1 (centres undefined) | -15% | -1% | ? | -8%[10 µM] | ? | 2%
O=C1ON=C(c2ccccc2)/C1=C/c1cccnc1 | . | 2% | -3% | 27%[10 µM] | 10%[46 µM] | 26%
CC1=NN(c2ccccc2)C(=O)C1(C)C | -6% | 3% | 12% | 4% | 8% | 10%
CC(=NCCN1CCNCC1)C1=C(O)CC(C)(C)CC1=O | . | -3% | 25µM* | -27% | ? | -15%
CC(C)n1c(=S)[nH]c2scc(-c3cccs3)c2c1=O | . | -20% | 13µM* | -6%[10 µM] | . | 7%[9.22 µM]
Cc1cc(NC(=S)N(Cc2ccc(Cl)cc2)Cc2ccc(C(=O)O)cc2)ccc1Cl | . | -2% | -5% | -26% | 3%[46 µM] | -10%
CCCOc1cc(C)c(S(=O)(=O)n2ccc(C)n2)cc1C | -16% | 2% | -11% | -17% | ? | 13µM*
Cc1cc(SCC(=O)NCCC2=CCCCC2)nc2ccccc12 | 25µM* | 1% | 34% | 30%[10 µM] | -2% | -2%
